Source: PubChem (National Center for Advancing Translational Sciences (NCATS))
ClpP mod – qHTS Assay for Activators of ClpP. purified B. subtilis ClpP, FRET peptide cleavage, 20 min. Potency, µM (doses to about 57.5 µM), for inactives: at the top dose activity change, negative = active. hit rate 1.9% among 340,000. AID 651965, 2013; active = well fitted falling curve with a large enough effect; inconclusive = small, poorly fitted or top-dose-only effect; inactive = no such curve, though single readings can be large or run the other way; note: potency is the fitted concentration of half-maximal effect; the source files actives as falling curves though it sought activators and does not explain the sign; nearly all actives have a fitted effect of over 65% in size
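FRET quenching reversal measured ClpP activation: 10 microg/mL B. subtilis ClpP at pH 8 with the FRET-FV decapeptide, read at 430 nm after 320 nm excitation. The 20-min minus 0-min signal was scaled between DMSO/no-enzyme wells and ADEP (5.8 microM final).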
GLP1R cytotox – cytotoxicity in counter-screen for GLP-1R inverse agonists. hit rate 0.13% among 410,000. HEK293 cAMP-luciferase reporter cells, luminescence, 24 h. Potency, µM (titrated, usually from 38.3 µM), for inactives: at the top dose activity change, negative = inhibition, hits mostly inhibitors;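 note: loss of luciferase light is scored as toxicity; potency is the fitted concentration of half-maximal effect; % is set by controls: 0 for no effect and ±100 for the full control effect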
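1536-well qHTS counterscreen of the MLSMR; 200 cells/uL, 12 h pre-incubation, 23 nL cpd, 24 h at 37 deg C 5% CO2, luciferase detection reagent, 12 min RT, luminescence. Inhibition = undesired.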
GLP1R ag – activates the human GLP-1 receptor; P43220; HEK293 GLP-1R CRE-luciferase, luminescence, 4-6 h; cells express a hypersensitive GLP-1R form; Potency, µM (top dose mostly 45.6 µM), without a hit: top-dose activation, hits mostly activators; hit rate 0.007% among 380,000; AID 624172; note: potency is the fitted concentration of half-maximal effect; % of control where 0% means no effect
GLP-1R inv ag – acts as inverse agonist at human GLP-1 receptor; P43220; HEK293 GLP-1R CRE-luciferase, luminescence, 24 h; GLP-1R form is constitutively active; Potency, µM (titrated, usually from 38.3 µM), without a hit: at the top dose activity change, negative = inhibition, most hits filed as inhibitors; hit rate 1.6% among 410,000; AID 624417; note: potency is the fitted concentration of half-maximal effect; % is set by controls: 0 for no effect and ±100 for the full control effect; nearly all actives have a fitted effect of over 55% in size
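Inverse agonists were sought by their lowering of basal cAMP reporter luciferase output in HEK293 cells stably carrying constitutively active human GLP-1R, after 24 h compound treatment.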
D3 ag – D3 dopamine receptor (human) agonism; P35462; hit rate 0.58% among 410,000; max activation, %; D3R DiscoveRx beta-arrestin cells, luminescence, 90 min; AID 652048; in the data active = max activation above about 30%; note: 0% is about no effect
Target sequence (P35462 whole entry, looked up): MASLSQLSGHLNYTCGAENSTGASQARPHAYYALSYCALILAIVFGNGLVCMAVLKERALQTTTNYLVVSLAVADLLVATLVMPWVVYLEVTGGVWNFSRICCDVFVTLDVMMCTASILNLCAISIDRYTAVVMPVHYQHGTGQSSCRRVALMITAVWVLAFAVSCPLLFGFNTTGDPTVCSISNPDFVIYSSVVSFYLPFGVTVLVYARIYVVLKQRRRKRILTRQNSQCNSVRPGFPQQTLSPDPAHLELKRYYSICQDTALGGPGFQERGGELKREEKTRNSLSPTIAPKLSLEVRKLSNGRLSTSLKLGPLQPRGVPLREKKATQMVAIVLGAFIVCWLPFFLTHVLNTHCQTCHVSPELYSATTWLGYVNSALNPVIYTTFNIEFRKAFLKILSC
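Agonist-mode cell screen: cells plated at 1500/well and incubated overnight at 37 °C, then exposed to library compounds for 90 min at 37 °C. Detection reagent was added for 30–60 min at room temperature, and luminescence was read.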
D3 antag – D3 dopamine receptor (human) antagonism; P35462; D3R cells, DiscoveRx beta-arrestin luminescence, antagonist mode; stronger effect = lower value; max response, negative = inhibition, %; hit rate 2.5% among 360,000; AID 652054; in the data active = max response below about -50%; inconclusive = no clear call, values can overlap the other calls; note: % is set by controls: 0 for no effect and ±100 for the full control effect
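Cells expressing the human receptor were seeded at 1500 cells/well, incubated overnight at 37 degrees C in 5% CO2, then exposed to library compounds with dopamine controls for 90 minutes at 37 degrees C before luminescent detection.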
ClpP inh valid – inhibits B. subtilis ClpP protease, hit validation | hit rate 40% among 470 | purified B. subtilis ClpP, FRET-FV substrate cleavage, 20 min | shares compounds with ClpP mod | Potency, µM (top dose mostly 57.5 µM), for the others: at the highest dose activity change, negative = inhibition, hits mostly inhibitors; note: potency is the fitted concentration of half-maximal effect; % is set by controls: 0 for no effect and ±100 for the full control effect; nearly all actives have a fitted effect of over 70% in size
* = called active by the depositor; ? = inconclusive; nt = not tested or not shown; [ ] = remark or other dose. Most compounds without a hit are left out; they make up all but 5.7% or so of the library. Unless noted, calls come from the whole dose curve; as a rule, active = well fitted curve in the direction sought with a large enough effect; inconclusive = small, poorly fitted or top-dose-only effect, or another doubt; inactive = no such curve, though single readings can be large; an effect the other way counts as inactive or inconclusive.

SMILES | ClpP mod | GLP1R cytotox | GLP1R ag | GLP-1R inv ag | D3 ag | D3 antag | others
CCCCCSc1cc(OC)c(CCN(C)C)cc1OC | -5% | -25% | -5% | ? | -24 | -25
CC(C)Cn1c(N)c(C(=O)NCCN2CCOCC2)c2nc3ccccc3nc21 | 28µM* | 198% | 3% | -10% | 4 | 10
CN(C)CCN(Cc1ccccc1)c1ccnc(N(C)C)c1C#N | 32µM* | 1% | 6% | 1% | -10 | 18
COC(=O)C1=C(c2ccc(-c3ccccc3)c(F)c2)C[C@@H]2CC[C@H]1N2C(=O)NCc1cc(C)oc1C(F)(F)F | -8% | 4% | -7% | 3.5µM* | -2 | -25
Cc1cc(C)c(C(=O)/C=C/c2ccc(C(C)C)cc2)c(=O)[nH]1 | 1% | ? | -3% | 1.4µM* | 2 | -13
COc1ccccc1NC(=O)N(Cc1ccc2c(c1)OCO2)C1CCN(Cc2ccccc2)CC1 | -9% | 8% | nt | ? | -34 | nt
CN(C)CCc1c[nH]c2ccccc12 | nt | nt | 2%[147 µM] | nt | -13 | nt
C[C@H]1C[C@H](C)C(=O)[C@@H]([C@H](O)CC2CC(=O)NC(=O)C2)C1 | nt | nt | -7% | nt | nt | nt
CC(CN1CCOCC1)C(C#N)(c1ccccc1)c1ccccc1 (stereo unspecified) | nt | 25% | 12% | ? | -15 | 7
COCCNC(=O)c1c(NC(=O)c2ccco2)n(Cc2ccccc2)c2nc3ccccc3nc12 | 25µM* | 102% | -10% | 12% | -1 | 60
COC(=O)C1=C(c2ccc(Cl)c(C(F)(F)F)c2)C[C@@H]2CC[C@H]1N2C(=O)N1CCC(O)(c2ccc(Cl)cc2)CC1 | -4% | -11% | -3% | 8.9µM* | 1 | 1
CCOC(=O)Nc1ccc2c3c(cccc13)-c1ccccc1-2 | -2% | 336% | 1% | ? | -7 | -28
Cc1cc(OCc2nn[nH]n2)c2c3c(c(=O)oc2c1)CCCC3 | 6.3µM* | 9% | 6% | 19% | -2 | -18 | ClpP inh valid=27µM*
FC(F)(F)c1ccccc1CN1CCN(Cc2ccccc2)CC1 | 1% | 12% | 0% | 25% | -24 | ?
CCN1CCN(Cc2ccc(C)cc2)CC1 | -1% | 6% | -8% | 0% | 1 | ?
COc1ccccc1NC(=O)c1oc2ccccc2c1NC(=O)c1ccccc1C(F)(F)F | 206% | -12% | nt | -37% | -8 | nt | ClpP inh valid=31µM*
COc1ccc(-c2noc(=O)n2Cc2cc(C)ccc2C)cc1 | 0% | -26% | 9% | 11µM* | -22 | 0
CC1(C)[C@H](C=C(Cl)Cl)[C@H]1C(=O)OCc1c(F)c(F)cc(F)c1F | nt | nt | nt | nt | 12 | nt
CCC12CN3CC(CC)(CN(C1)C3c1c(C)[nH]c(=O)[nH]c1=O)C2=O (stereo unspecified) | -1% | 4% | nt | 11% | 4 | nt
CNC(=O)Oc1ccc(-c2cn3cc(Cl)ccc3n2)cc1 | 8.9µM* | 4% | -1% | -27% | -19 | -26 | ClpP inh valid=?
O=C(Nc1ccc([N+](=O)[O-])cc1)Nc1ccc(OC(F)F)c(Cl)c1 | -1% | ? | -8% | 3.5µM* | -2 | 3
Cc1cc(OCc2ccc([N+](=O)[O-])cc2)c2c3c(c(=O)oc2c1)CCCC3 | 0% | -5% | 6% | -12% | 0 | 7
